Records with an inconclusive call do not appear. A call without a number means that no potency is given here. The source made the active and inactive calls. Calls follow the shape of the dose curve; as a rule, active = well fitted cell-killing curve with a large enough effect in the repeat runs; inconclusive = weak or mixed curves, or effect the other way; inactive = flat fitted curve, though single readings scatter.

The nature of this assay: qHTS assay to identify small molecule antagonists of the androgen receptor (AR) signaling pathway using the MDA cell line in the presence of 0.5 nM R1881 - cell viability counter screen (AID 1259242). Also: nearly all actives have a fitted effect of over 45% in size. Conditions: MDA-kb2 viability, CellTiter-Fluor protease fluorescence, 16 h; series mostly up to 92.4 µM. The text has this: U.S. Tox21 Program National Center for Advancing Translational Sciences [NCATS] NIH Chemical Genomics Center [NCGC] U.S. Environmental Protection Agency [EPA] National Institutes of Environmental Health Sciences [NIEHS] National Toxicology Program [NTP] U.S. Food and Drug Administration [FDA] Tox21 Assay Overview: Androgen receptor (AR) is an important member of the nuclear receptor family. Its signaling plays a critical role in AR-dependent prostate cancer and other androgen related diseases. Considerable attention has been given in the past decades to develop methods to study and screen for the environmental chemicals that have the potential to interfere with metabolic homeostasis, reproduction, developmental and behavioral functions. Therefore AR binding assay for screening androgen antagonists can be used to identify potential endocrine disruptors. MDA-kb2 cells (from ATCC, deposited by Wilson et al.) were used to screen for AR inhibitors against Tox21 compound libraries. These cells are human breast carcinoma cells that were stably transfected with a luciferase reporter gene under control of the MMTV promoter that contains response elements for both androgen receptor (AR) and glucocorticoid receptor (GR). The current screening for identification of AR inhibitors against Tox21 libraries used lower concentration of (0.5 nM) R1881 as a stimulator. The cytotoxicity of the Tox21 compound libraries against MDA-kb2 cell line was tested by measuring live-cell protease activity using CellTiter-Fluor assay in the same wells.
Tox21 Assay Protocol Summary: MDA-kb2 cells (cells cultured without CO2) were dispensed at 3,000 cells/well in 4 uL of culture medium into white wall/solid-bottom 1536-well plates (Corning Life Sciences, Corning, NY) using a Multidrop Combi (ThermoFisher Scientific, Waltham, MA) dispenser. After the assay plates were incubated at a 37C and 0% CO2 for 5 hr, 23 nL of compounds dissolved in DMSO, positive controls or DMSO only was transferred to the assay plate by a Pintool station (Kalypsys, San Diego, CA). The transfer of compounds was followed by the addition of 1 uL of 0.5 nM (final concentration) agonist (R1881)/culture medium using a Flying Reagent Dispenser (FRD, Aurora Discovery, San Diego, CA). The plates were incubated at 37C and 0% CO2 for 16 hr. For cytotoxicity assay, 1 uL of CellTiter-Fluor reagent (Promega Corporation, Madison, WI) was added to each well using the FRD and after 30 min incubation at 37C and 0% CO2, The fluorescence intensity was measured using ViewLux plate reader (PerkinElmer, Shelton, CT).
(qHTS replaces the single test concentration by a dilution series.)
For the compound `CNC(=O)N(c1ccccc1)c1ccccc1`, the Potency result was “inactive”.
Turning to `C1COCO1`, the Potency result was “inactive”.
In the case of `CCOC(=O)C(C)Oc1ccc(Oc2nc3ccc(Cl)cc3o2)cc1` (stereo not given), the Potency result is “inactive”.
As for `CC1CC(=O)NN=C1c1ccc(NCC(C)(C)NCC(O)COc2cc(Cl)ccc2C#N)cc1` (stereo not given), the Potency entry was “inactive”.
As for `CCCCCCCCSCCO`, the Potency entry was “inactive”.
As to `COC(=O)c1cc(Cl)ccc1NS(=O)(=O)C(F)(F)F`, the Potency result is “inactive”.
On to `CC1(C)C2=CCCC(C)(C)[C@]23CC[C@H]1C3`, for which the Potency result was “inactive”.
For the compound `CC(CCc1ccc2c(c1)OCO2)NN` (stereo not given), the Potency entry is “inactive”.
`C[Si]1(C)O[Si](C)(C)O[Si](C)(C)O1`: the Potency entry is “inactive”.
Next, `CN1CCN(CCCN2c3ccccc3Sc3ccc(S(=O)(=O)N(C)C)cc32)CC1`: “inactive”.
Take `C[Si](NC1CCCCC1)(NC1CCCCC1)NC1CCCCC1`: the Potency entry was “inactive”.
Take `Cc1cc(O)c2c(O)c3c(O)cccc3cc2c1`: the Potency entry is “inactive”.
Consider `C=CC(=C)CCCC(C)(C)OC(C)=O`, for which the Potency result is “inactive”.
As to `Oc1ccc(Nc2ccccc2)cc1`, the Potency result is “inactive”.
Next, `CCN(CC)CCNC(=O)c1ccc(NC(C)=O)cc1`: “inactive”; `COC(=O)Nc1nc2ccc(C(=O)c3cccs3)cc2[nH]1`: “inactive”.
With `O=[N+]([O-])c1cccc(S(=O)(=O)NCCNS(=O)(=O)c2cccc([N+](=O)[O-])c2)c1`, the Potency result is “inactive”.
With `C[C@@H]1C[C@H]2[C@@H]3CCC4=CC(=O)C=C[C@]4(C)[C@@]3(F)[C@@H](O)C[C@]2(C)[C@H]1C(=O)CO`, the Potency entry was “inactive”.
Consider `CCOc1cc(N)c(Cl)cc1C(=O)NCC1CN(Cc2ccc(F)cc2)CCO1` (stereo not given), for which the Potency result is “inactive”.
In the case of `c1cnc2c(n1)CCCC2`, the Potency result is “inactive”.
For the compound `CCCCC(CC)CNCC(CC)CCCC` (stereo not given), the Potency result is “inactive”.
As to `CN1C(=O)CC(C)(c2ccccc2)C1=O` (stereo not given), the Potency entry is “inactive”.
For `CC(C)C(=O)O`, the Potency entry was “inactive”.
For `CC(CCO)CCc1ccccc1` (stereo not given), the Potency result was “inactive”.
In the case of `CCCCCCOC(=O)CCCCCCCC(=O)OCCCCCC`, the Potency result was “inactive”.
Take `CCCCC/C(=C\c1ccccc1)CO`: the Potency entry is “inactive”.
Next, `CCOC(=O)OCC`: “inactive”.
Regarding `O=C(O)c1ccc(CO)o1`, the Potency result was “inactive”.
For `CN1Cc2cc(C(=O)N3CCC(C4CCNCC4)CC3)ccc2N[C@@H](CC(=O)O)C1=O`, the Potency result was “inactive”.
Regarding `CCCCN(CCCC)C(=S)SSC(=S)N(CCCC)CCCC`, the Potency entry is “inactive”.
For `Cc1ccccc1N1C(=O)c2cc(S(N)(=O)=O)c(Cl)cc2NC1C` (stereo not given), the Potency result was “inactive”.
With `CC1=CC(=O)CC(C)(C)C1(O)/C=C/C(C)=C\C(=O)O` (stereo not given), the Potency result is “inactive”.
As for `O=C(CCCCCCC(=O)Nc1ccccc1)NO`, the Potency result was “inactive”.
Turning to `O=C(CS)OCCOC(=O)CS`, the Potency result was “inactive”.
Next, `O=Cc1c(Cl)cccc1Cl`: “inactive”; `CCC(=O)OC/C=C/c1ccccc1`: “inactive”; `Cc1cc(C(=C2C=CC(=Nc3ccc(S(=O)(=O)O)cc3S(=O)(=O)O)C=C2)c2ccc(Nc3ccc(S(=O)(=O)O)cc3)cc2)ccc1N`: “inactive”.
Consider `c1cc[c]([Bi]([c]2ccccc2)[c]2ccccc2)cc1`, for which the Potency result is “inactive”.
With `CSc1ccc(Oc2ccc(S(N)(=O)=O)cc2CN(C)C)cc1C`, the Potency result is “inactive”.
With `CCCCCCCC/C=C\CCCCCCCC(=O)OC` the entry was “inactive”.

(Values after PubChem BioAssay (Tox21).)
